# From PubChem BioAssay AID1347165 (National Center for Advancing Translational Sciences (NCATS), 2019)
# Screen size: about 220,000 compounds; about 5,700 (2.6%) were called active. Inconclusive results (about 18%) are left out. The full list was thinned out, with actives kept by preference. Values without a mark were called inactive. Calls follow the shape of the dose curve; as a rule, active = well fitted inhibition curve with a large enough effect; inconclusive = small, poorly fitted or top-dose-only effect; inactive = no such curve, though single readings can be large or run the other way.
# Biological target: Lysine-specific demethylase 5B (Homo sapiens) (UniProt Q9UGL1)
# Sequence (Q9UGL1 whole entry, looked up): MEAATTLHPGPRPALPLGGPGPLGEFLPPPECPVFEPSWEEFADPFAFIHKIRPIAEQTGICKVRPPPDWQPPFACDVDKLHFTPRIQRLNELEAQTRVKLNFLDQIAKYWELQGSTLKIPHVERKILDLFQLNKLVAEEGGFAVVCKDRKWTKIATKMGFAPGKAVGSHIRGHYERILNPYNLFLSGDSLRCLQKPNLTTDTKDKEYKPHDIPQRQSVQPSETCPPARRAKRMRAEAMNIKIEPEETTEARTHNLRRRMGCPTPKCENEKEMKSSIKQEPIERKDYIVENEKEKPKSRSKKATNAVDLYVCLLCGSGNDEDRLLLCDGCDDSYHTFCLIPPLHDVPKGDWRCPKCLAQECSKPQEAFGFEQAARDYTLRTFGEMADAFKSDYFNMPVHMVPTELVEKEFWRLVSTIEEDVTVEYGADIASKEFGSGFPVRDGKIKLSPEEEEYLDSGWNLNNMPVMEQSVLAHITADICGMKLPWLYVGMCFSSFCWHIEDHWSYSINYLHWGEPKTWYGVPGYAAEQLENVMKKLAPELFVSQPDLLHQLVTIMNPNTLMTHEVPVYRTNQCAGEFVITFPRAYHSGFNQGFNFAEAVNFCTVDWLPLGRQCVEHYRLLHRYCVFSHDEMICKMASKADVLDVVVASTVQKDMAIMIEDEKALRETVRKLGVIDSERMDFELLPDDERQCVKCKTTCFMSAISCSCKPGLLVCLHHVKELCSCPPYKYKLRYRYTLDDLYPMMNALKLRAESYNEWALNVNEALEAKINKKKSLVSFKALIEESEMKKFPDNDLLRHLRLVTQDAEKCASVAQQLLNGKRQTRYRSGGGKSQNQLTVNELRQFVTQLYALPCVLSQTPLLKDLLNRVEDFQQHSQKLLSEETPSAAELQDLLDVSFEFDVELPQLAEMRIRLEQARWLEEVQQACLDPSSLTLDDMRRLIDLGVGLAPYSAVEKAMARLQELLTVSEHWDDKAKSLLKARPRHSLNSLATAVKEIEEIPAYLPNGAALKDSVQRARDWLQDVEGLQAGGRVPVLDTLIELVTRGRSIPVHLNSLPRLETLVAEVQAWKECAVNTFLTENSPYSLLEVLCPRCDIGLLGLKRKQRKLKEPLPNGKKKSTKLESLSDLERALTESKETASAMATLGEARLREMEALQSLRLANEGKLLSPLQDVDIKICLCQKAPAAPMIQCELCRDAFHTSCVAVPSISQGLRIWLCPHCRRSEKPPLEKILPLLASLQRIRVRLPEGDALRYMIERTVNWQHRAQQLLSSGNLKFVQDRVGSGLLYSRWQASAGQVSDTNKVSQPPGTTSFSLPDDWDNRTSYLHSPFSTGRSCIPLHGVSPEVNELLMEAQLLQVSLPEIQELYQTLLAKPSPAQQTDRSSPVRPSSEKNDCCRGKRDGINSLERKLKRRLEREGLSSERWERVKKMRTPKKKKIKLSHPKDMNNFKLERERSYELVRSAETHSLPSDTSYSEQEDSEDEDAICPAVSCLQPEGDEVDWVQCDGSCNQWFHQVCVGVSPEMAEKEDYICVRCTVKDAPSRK
# Experiment: Primary screen for KDM5B Histone Demethylases FDH-coupled qHTS; also: nearly all actives have a fitted effect of over 70% in size; as to activity change, negative = inhibition: 0% is about no effect
# Conditions: FDH-coupled NADH fluorescence (FDH is formaldehyde dehydrogenase); series mostly up to 57.7 µM; activity change, negative = inhibition: at the top concentration
# Outline: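 Compound dilutions met 200 nM (final) KDM5BΔAP for 10 min at room temperature before substrate addition. The substrate mix held 12.5 µM H3K4me3 with cofactors 25 µM α-ketoglutarate and 50 µM Fe²⁺. NADH signal gain over 30 min defined activity.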
# Potency is read from the fitted curve at half-maximal effect.
Structure (SMILES),"activity change, negative = inhibition",Potency
CC(Sc1ncnc2nc[nH]c12)C(=O)NCc1ccc(Cl)c(Cl)c1 (stereo not given),11.4%,–
CC(=O)c1ccccc1NC(=O)CCc1ncc(-c2c(F)cccc2F)o1,-23.2%,–
N#Cc1cccc(CN2C[C@H](O)C[C@H]2c2nc(-c3ccccn3)no2)c1,-20.8% [at 86.2 µM],–
COc1ccc(C(=O)OCC(=O)NCC(F)(F)F)cc1,10.4%,–
O=C(c1ccco1)N1CCC(C(=O)N2CCN(C(=O)C3CC3)CC2)CC1,0.121%,–
O=C(CSc1ncnc2sc3c(c12)CCCC3)Nc1ccc(F)cc1,8.22%,–
COc1ccc(N2CCN(c3nc(C(=O)NC4CCCCCC4)cs3)CC2)cc1,-9.1%,–
CCOc1ccc(CN(C)CC(O)COc2ccc(C)cc2C)cc1OC (stereo not given),-21.4%,–
CCCn1cnc2c1CN(S(=O)(=O)Cc1ccccc1)[C@H](C(=O)OC)C2,–,39.8 µM (active)
Cc1n[nH]c(C)c1CCC(=O)N[C@@H]1CN(S(C)(=O)=O)C[C@H]1CN(C)C,-5.53%,–
CSc1ccc(CNC(=O)c2noc(-c3ccc(C)cc3)n2)cc1,-6.66%,–
Oc1ccc(/C=C(/Cl)c2ncc(-c3ccc(F)cc3)o2)cc1,-3.78%,–
COCCCNS(=O)(=O)c1cccc(S(=O)(=O)c2cccc(S(=O)(=O)NCCCOC)c2)c1,0.814%,–
CN=c1scc(-c2cccs2)n1/N=C/c1cccs1,4.26%,–
CCCCC(c1nnnn1CS(=O)(=O)c1ccc(C)cc1)N1CCC(C(N)=O)CC1 (stereo not given),13.2%,–
O=C(Nc1ccc(N2CCOCC2)c(Cl)c1)c1ccc2c3c(cccc13)CC2,-3.1%,–
O=C(NCC1Cn2cccc2C(=O)N1Cc1ccccc1)c1ccc(F)cc1 (stereo not given),0.623%,–
CCc1c(C)sc(NC(=O)C(CC)CC)c1C#N,-13.5%,–
O=C(NC1CCN(Cc2ccc(F)c(F)c2)CC1)c1ccc2nccn2c1,–,28.2 µM (active)
Cc1ccc2nc(NC(C)(C)CO)nc(-c3ccccc3)c2c1,120%,–
c1cc(-c2ccsc2)n2nc(C3CCCO3)nc2n1 (stereo not given),–,25.1 µM (active)
Cc1ccc(N2CCC(NC(=O)c3ccc4[nH]ccc4c3)C2=O)cc1C (stereo not given),–,31.6 µM (active)
COCCOc1ccnc(-c2noc([C@@H]3CCCN3Cc3ccc(Cl)cc3)n2)c1,-11.4% [at 86.2 µM],–
CCOC(=O)c1c(C)[nH]c(C)c1S(=O)(=O)N(C)CC(=O)Nc1cc(C)cc(C)c1,12.9%,–
CC(NC(=O)CNC(=O)c1ccc(N2CCCC2=O)cc1)c1ccccc1Br (stereo not given),-11.8%,–

Structure (SMILES),"activity change, negative = inhibition",Potency
Cc1ccc(C2=NC3(CCN(C(=O)c4ccc(C#N)cc4)CC3)ON2)cc1,-5.83%,–
COc1ccccc1C(=O)N1CCC(n2cnnc2C2CC2)CC1,-11.8%,–
COc1cc(/C=C(\C#N)C(=O)C(C)(C)C)ccc1OCc1c(Cl)cccc1Cl,-26.9%,–
O=C(NCc1ccc(Cl)nc1)c1cnn2ncccc12,–,31.6 µM (active)
CCc1nc2nc3c(cn2n1)C(=O)CC(c1ccc(Cl)cc1)C3 (stereo not given),-0.51%,–
CC(C)(CC(=O)O)CC(=O)N[C@H]1CO[C@H]2[C@@H]1OC[C@@H]2Nc1nccc(-c2ccc3c(c2)OCO3)n1,–,28.2 µM (active)
COc1ccc2c(c1)OCC(C(=O)NCc1cc3cc(OC)ccc3[nH]1)C2 (stereo not given),–,25.1 µM (active)
Cn1c(CN2CCOCC2)nnc1C1CCN(c2ncccc2C#N)CC1,–,31.6 µM (active)
CC(C)NC(=O)C1(CCO)CCN(c2ncccn2)C1 (stereo not given),–,31.6 µM (active)
COc1ccc(C(=O)N[C@H]2C[C@@H](c3nc(-c4ccc(OC)cc4)no3)N(C)C2)cc1,-9.77% [at 86.2 µM],–
CCN(CC)Cc1cnc2c(C(=O)NCc3ccsc3)cnn2c1,-24.5%,–
O=c1[nH]c(-c2ccncc2)nc2c1CCN(S(=O)(=O)N1CCCC1)C2,2.21%,–
Cc1cc(C(=O)NCCc2ccc(Cl)cc2)n(-c2ccccc2)n1,21.8%,–
COc1ccc(OC2CCN(C(C)=O)CC2)c(C(=O)N(C)Cc2ccc3nccnc3c2)c1,-11.7%,–
Cc1ccc(N(CC(=O)NC2CCCCCCC2)S(=O)(=O)N(C)C)cc1,15.6%,–
COc1ccc(OC)c(NC(=O)COc2c(C)cc(C)cc2C)c1,9.24%,–
Cc1ccc2c(C(=O)O)cc(NC(=O)C(C)C)cc2n1,–,20 µM (active)
COC(=O)CN(CC(=O)NC(N)=O)Cc1ccccc1,10.4%,–
CSc1ccccc1N=Cc1ccc(Cl)c(Cl)c1,29.7%,–
O=C(c1ccc2[nH]ccc2c1)N1CCN(S(=O)(=O)c2cccc3nonc23)CC1,-8.8%,–
Cc1ccc(C)c(NC(=O)C(c2ccccc2)n2cnc3c2c(=O)n(C)c(=O)n3C)c1 (stereo not given),-13.9%,–
COc1ncccc1-c1cnc2[nH]cc(CC(=O)N(C)Cc3ccccc3)c2c1,–,28.2 µM (active)
COCC(=O)Nc1ccc2c(c1)CN(Cc1ccccc1F)C(=O)C(C)O2 (stereo not given),-4.01%,–
O=C(Cc1cccc(Cl)c1)N1CCC2(CN[S+](=O)([O-])c3cccnc3O2)C1 (stereo not given),9.87% [at 115 µM],–
Cc1ccc2nc(COc3ccc(NC(=O)COc4ccccc4F)cc3)cc(=O)n2c1,-1.56%,–
